Measurements from PubChem BioAssay.
Records with an inconclusive call do not appear. Unmarked numbers belong to inactive results.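 The calls were made as follows, unless noted: active = cell viability at or below a set limit in both duplicate runs, the limit being the all-compound median minus 4 SD (cut at about 23% in these data, passing the limit was not always enough); inconclusive = no clear call, values can overlap the other calls; inactive = the rest.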

Experiment: viability of HCT116 without oncogenic beta-catenin – human colon tumor cells, pilot screen (AID 823);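 also: 0% = wells killed by 20 µM Hyamine and 100% = untreated DMSO cell wells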
Details: HCT116 beta-catenin knockout viability, CellTiter-Glo, 60 h; at 10 µM; active compounds read low

Row | SMILES | viability [%]
1 | O=C(c1ccc2nc(N3CCCCC3)sc2c1)N1CCN(c2ccccn2)CC1 | 106
2 | CC(C)CCNC(=O)Cn1c(NCCC(C)C)nc2c1c(=O)n(C)c(=O)n2C | 98.2
3 | CC(=O)NC(C)c1nc2ccccc2n1C(C)C (stereo not drawn) | 84.8
4 | NC(=O)CSc1cn(CCNC(=O)c2cccs2)c2ccccc12 | 107
5 | Cc1cccc(C2CC(c3ccc(Cl)cc3)Nc3nc(N)nn32)c1 (stereo not drawn) | 82.1
6 | CCOC(=O)CN1CC23C=CC(O2)C(C(=O)Nc2ccc(C(C)=O)cc2)C3C1=O (stereo not drawn) | 102
7 | CCCSc1nnc(N2C(=O)CC(c3ccsc3)C3=C2CCCC3=O)s1 (stereo not drawn) | 99.4
8 | O=C(CN1CCN(Cc2ccc(F)cc2Cl)C1=O)NCCCN1CCOCC1 | 94.5
9 | CN(C)CCCN1C(=O)CSC1c1ccccc1 (stereo not drawn) | 104
10 | COC(=O)Cn1c(=O)c2c(nc3n2CC(C)CN3c2ccc(C)c(C)c2)n(C)c1=O (stereo not drawn) | 97.9
11 | CCCSC1=C(C#N)C(c2cc(OC)ccc2OC)CC(=O)N1 (stereo not drawn) | 92.5
12 | O=C(Nc1ccc(CN2CCOCC2)cc1)c1cc2ccccn2n1 | 100
13 | CCN(CC)CCn1c(=N)n(CCO)c2ccccc21 | 101
14 | CCN(CCCNS(=O)(=O)c1ccc2c(c1)oc(=O)n2C)c1cccc(C)c1 | 87.2
15 | COc1ccc(OC)c(C2=NOC(C(=O)Nc3c(C)n(C)n(-c4ccccc4)c3=O)C2)c1 (stereo not drawn) | 99.4
16 | O=C(Cn1cc2c(n1)CCCCC2)N1CCc2ccccc2C1 | 86.2
17 | Cn1c(=O)c2c(nc(SCCCC#N)n2Cc2c(F)cccc2Cl)n(C)c1=O | 89.2
18 | CCN1CCN(Cc2ccc(NC(=O)Nc3ccccc3)cc2)CC1 | 103
19 | CCOC(=O)N1CCN(Cc2nc3c(c(=O)n(C)c(=O)n3C)n2Cc2ccccc2)CC1 | 97.3
20 | COCCCNC(=O)Cn1cc2c(n1)CCC(C)C2 (stereo not drawn) | 104

Row | SMILES | viability [%]
21 | C=CCc1ccccc1OCCCCN1CCCC1 | 77.1
22 | COc1ccc(OCC(=O)N2CC3(C)CC2CC(C)(C)C3)cc1 (stereo not drawn) | 97.9
23 | O=C1c2ccccc2C(Nc2ccc(-c3nc4ccccc4[nH]3)cc2)N1Cc1ccco1 (stereo not drawn) | 59.2
24 | CCCNc1nc(N2CCOCC2)nc(N2CCOCC2)n1 | 92.8
25 | COCCn1c(SCC(=O)Nc2ccc3c(c2)OCCO3)nc2c(c1=O)SC(C)C2 (stereo not drawn) | 102
26 | COc1ccc(NC(=O)C2CCCN2S(=O)(=O)c2cccc3cccnc23)c(OC)c1 (stereo not drawn) | 91.6
27 | CCOC(=O)Cn1ncc(-c2ccccc2)c1N | 100
28 | O=C(O)C1CC(=O)N(CCOc2ccccc2)C1 (stereo not drawn) | 102
29 | Cc1ccc(-n2c3c(cc(C(=O)NCCCN4CCOCC4)c2=O)C(=O)CC(C)(C)C3)cc1 | 101
30 | CCOC(=O)C1CCN(Cc2ccc(OC)c(C)c2OC)CC1 | 78.3
31 | COc1ccc(C(C)N2CC34C=CC(O3)C(C(=O)OCC(C)C)C4C2=O)cc1 (stereo not drawn) | 103
32 | Cc1c(NC(=O)C2CCCCN2S(=O)(=O)c2ccc(Cl)cc2)c(=O)n(-c2ccccc2)n1C (stereo not drawn) | 96.9
33 | CC(C)(NC(=O)N1CCCC1)c1cccc(C(C)(C)NC(=O)N2CCCC2)c1 | 100
34 | CC(C)NC(=O)c1ccc2c(c1)nnn2C | 106
35 | Cc1ccc(C(=O)CC2(O)C(=O)N(C)c3ccc(Br)cc32)c(C)c1 (stereo not drawn) | 71.5
36 | Cc1ccc(NC(=O)CN(c2ccc3c(c2)OCO3)S(=O)(=O)c2c(C)n[nH]c2C)cc1 | 95.7
37 | COc1ccc(N2CCN(Cc3nc4c(c(=O)n(C)c(=O)n4C)n3Cc3ccccc3C)CC2)cc1 | 90.7
38 | CN(C(=O)c1ccco1)c1nnc(C23CC4CC(CC(C4)C2)C3)s1 | 79.5
39 | CCCC(=O)C1=C(N(C)c2ccccc2)CC(C)(C)C(C(=O)OC)C1=O (stereo not drawn) | 93.7

Experiment: viability of PTEN-null HCT116 cells – cell-based, HCT116 clonal line, CellTiter-Glo, pilot screen (AID 824;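 active = viability at or below 27.92% in each of two runs, the all-compound median minus 4 SD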;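 also: 0% = 20 µM Hyamine control and 100% = vehicle cell control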)
Details: HCT116 PTEN-deleted viability, 60 h, at 10 µM, active compounds read low

Row | SMILES | viability [%]
40 | O=C(c1ccc2nc(N3CCCCC3)sc2c1)N1CCN(c2ccccn2)CC1 | 98.6
41 | CC(C)CCNC(=O)Cn1c(NCCC(C)C)nc2c1c(=O)n(C)c(=O)n2C | 92.8
42 | CC(=O)NC(C)c1nc2ccccc2n1C(C)C (stereo not drawn) | 90
43 | NC(=O)CSc1cn(CCNC(=O)c2cccs2)c2ccccc12 | 94.8
44 | Cc1cccc(C2CC(c3ccc(Cl)cc3)Nc3nc(N)nn32)c1 (stereo not drawn) | 74.9
45 | CCOC(=O)CN1CC23C=CC(O2)C(C(=O)Nc2ccc(C(C)=O)cc2)C3C1=O (stereo not drawn) | 94.2
46 | CCCSc1nnc(N2C(=O)CC(c3ccsc3)C3=C2CCCC3=O)s1 (stereo not drawn) | 89.6
47 | O=C(CN1CCN(Cc2ccc(F)cc2Cl)C1=O)NCCCN1CCOCC1 | 97.3
48 | CN(C)CCCN1C(=O)CSC1c1ccccc1 (stereo not drawn) | 101
49 | COC(=O)Cn1c(=O)c2c(nc3n2CC(C)CN3c2ccc(C)c(C)c2)n(C)c1=O (stereo not drawn) | 91.1
50 | CCCSC1=C(C#N)C(c2cc(OC)ccc2OC)CC(=O)N1 (stereo not drawn) | 92.9
51 | O=C(Nc1ccc(CN2CCOCC2)cc1)c1cc2ccccn2n1 | 95
52 | CCN(CC)CCn1c(=N)n(CCO)c2ccccc21 | 97.5
53 | CCN(CCCNS(=O)(=O)c1ccc2c(c1)oc(=O)n2C)c1cccc(C)c1 | 89.5
54 | COc1ccc(OC)c(C2=NOC(C(=O)Nc3c(C)n(C)n(-c4ccccc4)c3=O)C2)c1 (stereo not drawn) | 107
55 | O=C(Cn1cc2c(n1)CCCCC2)N1CCc2ccccc2C1 | 84.7
56 | Cn1c(=O)c2c(nc(SCCCC#N)n2Cc2c(F)cccc2Cl)n(C)c1=O | 86.1
57 | CCN1CCN(Cc2ccc(NC(=O)Nc3ccccc3)cc2)CC1 | 98.7
58 | CCOC(=O)N1CCN(Cc2nc3c(c(=O)n(C)c(=O)n3C)n2Cc2ccccc2)CC1 | 98
59 | COCCCNC(=O)Cn1cc2c(n1)CCC(C)C2 (stereo not drawn) | 102

Row | SMILES | viability [%]
60 | C=CCc1ccccc1OCCCCN1CCCC1 | 80.8
61 | COc1ccc(OCC(=O)N2CC3(C)CC2CC(C)(C)C3)cc1 (stereo not drawn) | 92
62 | O=C1c2ccccc2C(Nc2ccc(-c3nc4ccccc4[nH]3)cc2)N1Cc1ccco1 (stereo not drawn) | 62.1
63 | CCCNc1nc(N2CCOCC2)nc(N2CCOCC2)n1 | 102
64 | COCCn1c(SCC(=O)Nc2ccc3c(c2)OCCO3)nc2c(c1=O)SC(C)C2 (stereo not drawn) | 95.8
65 | COc1ccc(NC(=O)C2CCCN2S(=O)(=O)c2cccc3cccnc23)c(OC)c1 (stereo not drawn) | 84.3
66 | CCOC(=O)Cn1ncc(-c2ccccc2)c1N | 94.5
67 | O=C(O)C1CC(=O)N(CCOc2ccccc2)C1 (stereo not drawn) | 100
68 | Cc1ccc(-n2c3c(cc(C(=O)NCCCN4CCOCC4)c2=O)C(=O)CC(C)(C)C3)cc1 | 104
69 | CCOC(=O)C1CCN(Cc2ccc(OC)c(C)c2OC)CC1 | 80.3
70 | COc1ccc(C(C)N2CC34C=CC(O3)C(C(=O)OCC(C)C)C4C2=O)cc1 (stereo not drawn) | 88.5
71 | Cc1c(NC(=O)C2CCCCN2S(=O)(=O)c2ccc(Cl)cc2)c(=O)n(-c2ccccc2)n1C (stereo not drawn) | 103
72 | CC(C)(NC(=O)N1CCCC1)c1cccc(C(C)(C)NC(=O)N2CCCC2)c1 | 97.4
73 | CC(C)NC(=O)c1ccc2c(c1)nnn2C | 105
74 | Cc1ccc(C(=O)CC2(O)C(=O)N(C)c3ccc(Br)cc32)c(C)c1 (stereo not drawn) | 74.7
75 | Cc1ccc(NC(=O)CN(c2ccc3c(c2)OCO3)S(=O)(=O)c2c(C)n[nH]c2C)cc1 | 96.9
76 | COc1ccc(N2CCN(Cc3nc4c(c(=O)n(C)c(=O)n4C)n3Cc3ccccc3C)CC2)cc1 | 77.6
77 | CN(C(=O)c1ccco1)c1nnc(C23CC4CC(CC(C4)C2)C3)s1 | 66
78 | CCCC(=O)C1=C(N(C)c2ccccc2)CC(C)(C)C(C(=O)OC)C1=O (stereo not drawn) | 92.9
